Compound activity from PubChem.
Sampled rows, rich in hits. Any-hit rate of the full collection: about 12%.
BAZ2B inh: BAZ2B (human) inhibition. 360,000 tested, 4.4% active. AlphaScreen BAZ2B-H3K14Ac peptide displacement. Potency, µM (highest dose often 114 µM), without a hit: at the highest dose activity change, negative = inhibition, most hits filed as inhibitors; note: % is set by controls: 0 for no effect and ±100 for the full control effect; nearly all actives have a fitted effect of over 60% in size
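Complex of BAZ2B and biotin-H3K14Ac (50 nM apiece) forms over 30 min at RT, then faces library compounds up to 110 uM for another 30 min; AlphaScreen beads added, 20 min dark incubation, luminescence read.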
G9a inh: blocks human histone lysine methyltransferase G9a | Q96KQ7 | G9a H3K9 monomethylation, AlphaScreen, 2 h | Potency, µM (series often up to 102 µM), without a hit: top-dose activity, negative = inhibition, most hits filed as inhibitors | 350,000 tested, 8.8% active | AID 504332; note: % is set by controls: 0 for no effect and ±100 for the full control effect; nearly all actives have a fitted effect of over 75% in size
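Quantitative HTS format: methyltransferase activity on a biotin-tagged H3K9 peptide is measured by AlphaScreen, using a rabbit anti-monomethyl-H3K9 antibody with streptavidin donor and anti-IgG acceptor beads. Final levels are 20 nM enzyme, 500 nM peptide, 20 uM SAM; 2 h RT.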
L3MBTL1 inh: blocks human L3MBTL1; Q9Y468; Potency, µM (highest dose often 57.1 µM), inactives show at the highest dose activity, negative = inhibition, most hits filed as inhibitors; AlphaScreen L3MBTL1–H3K9me1 peptide binding; 230,000 tested, 0.66% active; note: % is set by controls: 0 for no effect and ±100 for the full control effect; nearly all actives have a fitted effect of over 60% in size
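First, the protein-peptide complex forms for 30 min at room temperature (L3MBTL1 50 nM, biotinylated H3K9me1 peptide 75 nM). Next, compounds are pin-transferred and incubated 30 min. Finally, AlphaScreen beads are added and read after 30 min.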
Sfp inh: Sfp phosphopantetheinyl transferase inhibition; Q9F4F7; Biochemical Sfp PPTase activity, qHTS; Potency, µM, for inactives: largest response in the series, negative = inhibition, most hits filed as inhibitors; 310,000 tested, 3.5% active; AID 1490;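 note: the enzyme is Sfp with the accession as filed and its product quenches rhodamine fluorescence; 0% = enzyme reaction without inhibitor and -100% = no enzyme wells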
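Fluorescence-quenching assay: 15 nM Sfp-PPTase preincubated 15 min at room temperature with compound, then 5 uM rhodamine-CoA and 12.5 uM BHQ-2-labelled YbbR peptide added. Fluorescence (ex 525/em 598 nm) read at start and after 30 min; difference gives rate.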
HP1b binding inh: inhibitors of HP1-beta chromodomain binding to methylated histone tails | P83916 | AlphaScreen HP1-beta / biotin-H3K9me3 peptide binding | Potency, µM (titrated, usually from 114 µM), without a hit: top-dose activity change, negative = inhibition, hits mostly inhibitors | 390,000 tested, 0.56% active | AID 540317; note: nearly all actives have a fitted effect of over 70% in size
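AlphaScreen: HP1-beta (50 nM) preformed 30 min with biotin-H3(1-18)K9me3 peptide (50 nM) in PBS pH 7.4, 0.01% Tween-20. Compound added for 30 min at RT, then streptavidin donor/nickel chelate acceptor beads (10 ug/mL) for 30 min.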
JMJD2A Tudor inh: blocks the human JMJD2A Tudor domain; O75164; AlphaScreen JMJD2A-Tudor / H3K4me3 peptide binding; Potency, µM (series often up to 114 µM), for inactives: at the top dose activity change, negative = inhibition, most hits filed as inhibitors; 390,000 tested, 4.4% active; note: % is set by controls: 0 for no effect and ±100 for the full control effect; nearly all actives have a fitted effect of over 50% in size
Numbers without * were called inactive; [ ] = another dose, or the depositor's remark. Calls come from the whole dose curve; as a rule, active = well fitted curve in the direction sought with a large enough effect; inconclusive = small, poorly fitted or top-dose-only effect, or another doubt; inactive = no such curve, though single readings can be large; an effect the other way counts as inactive or inconclusive. Potency is the fitted concentration of half-maximal effect.

How did Cc1ccc2nc(/C(C#N)=C/c3ccc(-c4cccc(Cl)c4)o3)[nH]c2c1 do in these assays?
BAZ2B inh: inconclusive; G9a inh: inconclusive; HP1b binding inh: 19.6%; JMJD2A Tudor inh: -31.7%

Results for O=c1c2c3c(sc2nc(NCCO)n1CCc1ccccc1)CCCCC3 ?
BAZ2B inh: inconclusive; G9a inh: 56.2µM*; L3MBTL1 inh: -12.1%; Sfp inh: 7.4%; HP1b binding inh: inconclusive; JMJD2A Tudor inh: inconclusive

How did O=C(Nc1nnc(SCC(=O)N2CCCCC2)s1)c1cccs1 do in these assays?
BAZ2B inh: 9.3%; G9a inh: 8.91µM*; L3MBTL1 inh: 5.9%; Sfp inh: -15.2%; HP1b binding inh: 37.9%; JMJD2A Tudor inh: inconclusive

How did CN=C1N(C)C[C@@H]2[C@@H]3C(=O)N(C)C(=O)[C@@H]3[C@](C)(C(=O)OC)N12 do in these assays?
L3MBTL1 inh: -2.8%; HP1b binding inh: 76.2%; JMJD2A Tudor inh: -21.7%

Results for COC(=O)CN=C1OC(=O)N2C(=O)C3=C4C(C[C@H]5C(=O)N(c6ccccc6)C(=O)[C@H]5[C@H]4[C@@]12Cc1ccccc1)[C@H]1C(=O)N(c2ccccc2)C(=O)[C@H]1[C@H]3C (stereo partly specified) ?
Sfp inh: 24.8%

What do the screens show for `COC(=O)C1=C(N)Oc2cc(N(C)C)ccc2C1c1ccccc1OC` (stereo unspecified)?
BAZ2B inh: 39.8µM*; G9a inh: 31.6µM*; L3MBTL1 inh: inconclusive; Sfp inh: -14.6%; HP1b binding inh: inconclusive; JMJD2A Tudor inh: 50.1µM*

Results for O=C(COc1ccc(Cl)cc1)NNC(=O)C(=O)N1CCCCC1 ?
BAZ2B inh: inconclusive; G9a inh: -8.3%[0.501 µM]; L3MBTL1 inh: -3.5%; Sfp inh: 1.3%; HP1b binding inh: 20.0%; JMJD2A Tudor inh: -23.1%

Results for COc1ccc(-c2ccccc2)cc1NCc1ccc(OC)c(OC)c1 ?
BAZ2B inh: 39.8µM*; G9a inh: 10µM*; L3MBTL1 inh: inconclusive; Sfp inh: inconclusive; HP1b binding inh: inconclusive; JMJD2A Tudor inh: 39.8µM*

Results for COc1ccc(N2CCN(C(c3cccs3)C(C)NC(=O)C(=O)N3CCCC3)CC2)cc1 (stereo unspecified) ?
BAZ2B inh: 39.8µM*; G9a inh: 44.7µM*; Sfp inh: -9.1%; HP1b binding inh: -3.7%; JMJD2A Tudor inh: inconclusive

What do the screens show for `Cc1cccc(-c2nsc(SCC(=O)Nc3ccc4c(c3)OCO4)n2)c1`?
BAZ2B inh: 0.6%; G9a inh: -77.1%; L3MBTL1 inh: 9.2%; Sfp inh: -24.1%; HP1b binding inh: 15.6%; JMJD2A Tudor inh: -11.4%

What do the screens show for `S=c1[nH]nc(CSc2nc3ccccc3s2)o1`?
BAZ2B inh: inconclusive; G9a inh: 1.58µM*; L3MBTL1 inh: 2.1%; Sfp inh: -20.0%; HP1b binding inh: 2.7%; JMJD2A Tudor inh: 44.7µM*

How did CCc1ccc(C(=O)c2cnc3ccc(OC)cc3c2N2CCN(CC)CC2)cc1 do in these assays?
BAZ2B inh: 50.1µM*; G9a inh: 39.8µM*; L3MBTL1 inh: -16.6%; Sfp inh: 7.1%; HP1b binding inh: 18.9%; JMJD2A Tudor inh: -29.6%

Results for Cc1ccc2nc(SCC(=O)Nc3ccc(C)c([N+](=O)[O-])c3)[nH]c2c1 ?
BAZ2B inh: inconclusive; G9a inh: 11.2µM*; L3MBTL1 inh: -13.7%; Sfp inh: 0.9%; HP1b binding inh: 1.0%; JMJD2A Tudor inh: -24.8%

What do the screens show for `Cc1nnsc1C(=O)NNc1ccc(C(C)C)cc1`?
BAZ2B inh: -13.7%; G9a inh: 8.91µM*; L3MBTL1 inh: -2.5%; Sfp inh: -1.3%; HP1b binding inh: 5.5%; JMJD2A Tudor inh: -11.7%

How did CCOC(=O)c1c(NC(=S)Nc2ccc(OC)cc2)sc2c1CCC2 do in these assays?
BAZ2B inh: inconclusive; G9a inh: -47.5%[59 µM]; L3MBTL1 inh: -26.6%; Sfp inh: inconclusive; HP1b binding inh: inconclusive; JMJD2A Tudor inh: -9.3%

How did CCOC(=O)c1cc(-c2ccccc2)n(-c2cccc(C(=O)NC(C)CC)c2)c1C (stereo unspecified) do in these assays?
BAZ2B inh: -26.0%; G9a inh: inconclusive; HP1b binding inh: -3.5%; JMJD2A Tudor inh: -26.6%

What do the screens show for `O=C(CCC(=O)c1ccccc1)Nc1ccccc1OC(F)F`?
BAZ2B inh: 5.6%; G9a inh: -7.5%; Sfp inh: 17.6%; HP1b binding inh: 43.5%; JMJD2A Tudor inh: -2.1%

What do the screens show for `CC(C)CN(CCNC(=O)c1cn(C)c2ccc(S(=O)(=O)N3CCCCCC3)cc2c1=O)CC(C)C`?
G9a inh: -26.3%[59 µM]; HP1b binding inh: 3.6%; JMJD2A Tudor inh: -17.0%

Results for O=C1c2ccccc2C(=O)N1C1C(=O)N2CCSC12C(=O)OCc1ccccc1 (stereo unspecified) ?
HP1b binding inh: 22.1%; JMJD2A Tudor inh: -2.1%

Results for Cc1ccc(N2CCOCC2)c2c1C(=O)c1ccccc1C2=O ?
BAZ2B inh: 14.1µM*; G9a inh: 3.55µM*; L3MBTL1 inh: 14.1µM*; Sfp inh: 1.2%; HP1b binding inh: 12.6µM*; JMJD2A Tudor inh: 31.6µM*

Results for O=C(N=C1SC2CS(=O)(=O)CC2N1c1cccc(Cl)c1Cl)C1CC1 (stereo unspecified) ?
BAZ2B inh: -1.2%; G9a inh: 7.0%; Sfp inh: 6.7%; HP1b binding inh: 27.3%; JMJD2A Tudor inh: -8.9%

Results for O=C1CSC2=NCN(c3ccc4c(c3)OCO4)CN12 ?
BAZ2B inh: inconclusive; G9a inh: 9.1%[2.33 µM]; Sfp inh: inconclusive; HP1b binding inh: 8.0%; JMJD2A Tudor inh: inconclusive

How did Cc1cc(-c2cc(-c3ccccc3)on2)nc(NC2CCCC2)n1 do in these assays?
BAZ2B inh: 39.7%; G9a inh: 1.4%[12.7 µM]; Sfp inh: inconclusive; HP1b binding inh: 46.7%; JMJD2A Tudor inh: 57.2%

How did CCN(C(=O)CSc1ncc2c(n1)-c1cc(Cl)ccc1N(Cc1ccccc1)S2(=O)=O)c1cccc(C)c1 do in these assays?
BAZ2B inh: 2.9%; G9a inh: 9.0%[59 µM]; HP1b binding inh: 6.6%; JMJD2A Tudor inh: -12.7%

Results for CCCc1c(C)[nH]c2ccc(C(=O)O)cc2c1=S ?
BAZ2B inh: inconclusive; Sfp inh: 25.1µM*; HP1b binding inh: inconclusive; JMJD2A Tudor inh: -18.4%[11.4 µM]

Results for CN(C=[N+](C)C)c1cccc2c1C(=O)c1ccccc1C2=O ?
BAZ2B inh: 17.8µM*; G9a inh: inconclusive; L3MBTL1 inh: inconclusive; Sfp inh: inconclusive; HP1b binding inh: 15.8µM*; JMJD2A Tudor inh: 44.7µM*

How did COc1ccc(OCC(=O)N/N=C2\CCCCc3ccccc32)cc1 do in these assays?
BAZ2B inh: -31.2%; G9a inh: -6.8%; L3MBTL1 inh: -2.3%[11.4 µM]; Sfp inh: 3.5%; HP1b binding inh: 8.3%; JMJD2A Tudor inh: 14.1µM*

Results for CN(C)CCCN(C(=O)c1cc2cc([N+](=O)[O-])ccc2s1)c1nc2cc3c(cc2s1)OCCO3 ?
BAZ2B inh: inconclusive; G9a inh: 20µM*; L3MBTL1 inh: -10.7%; HP1b binding inh: -33.4%; JMJD2A Tudor inh: inconclusive
